Screens from PubChem.
A selection: hits, their analogues and other compounds. The true share with any hit is near 19%.
IL-1B inflam inh: blocks inflammasome-driven IL-1 beta release. 4.7% of 360,000 active. AID 743279. THP-1 LPS/ATP IL-1B secretion, AlphaLISA, 16 h; hits give low values. activity change, % at 57.5 µM; in the data active means activity change below about -50%; inconclusive means mostly about -30% to -49%
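Secreted IL-1B measured by AlphaLISA bead assay after 16 h compound exposure of THP-1 cells; compounds (final up to 57.5 uM) added 1 h before LPS (250 ng/mL) and ATP (1.25 mM) stimulation; lower signal means less secretion.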
TDP1 cell CPT: DT40-hTDP1 cell growth loss with CPT; Potency, µM (series often up to 46.2 µM), for the others: top-dose activity change, negative = growth inhibition, actives largely listed as inhibitors; 12% of 420,000 active; chicken DT40 Tdp1-/-;hTDP1 cells + 20 nM CPT, ATP luminescence, 48 h; further: potency means the concentration at half of the fitted maximal effect; nearly all actives have a fitted effect of over 55% in size
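Chicken DT40 Tdp1-/- cells stably complemented with human TDP1 were seeded at 400 cells/well in medium containing 20 nM camptothecin, exposed to pin-transferred compounds, and grown at 37 °C for at least 48 hr. Viability was read as ATP luminescence.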
HT1080-NT tox: kills 2HG-producing HT-1080-NT fibrosarcoma cells | HT-1080-NT fibrosarcoma viability, CellTiter-Glo ATP luminescence, 48 h | Potency, µM (doses to about 46.1 µM), for the others: at the top dose activity, negative = less viability, usual class: cytotoxic | 1.6% of 360,000 active;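 further: NT is the 2HG producing partner of a matched IDH1 knockdown line; potency means the concentration at half of the fitted maximal effect; 0% = DMSO-treated cells and -100% = media-only wells without cells; nearly all actives have a fitted effect of over 55% in size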
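HT-1080-NT; 750 cells/well; 5% FBS RPMI; 48 h compound, 37 degrees C; CellTiter-Glo luminescence; curve fitting and curve-class assignment.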
DT40 TDP1 no CPT: qHTS for Inhibitors of human tyrosyl-DNA phosphodiesterase 1 (TDP1): qHTS in cells in absence of CPT. DT40 Tdp1-/- hTDP1 cells, no CPT, ATP luminescence, 48 h. Potency, µM (doses to about 46.2 µM), inactives show at the top dose activity change, negative = growth inhibition, hits mostly inhibitors. 15% of 420,000 active; further: potency means the concentration at half of the fitted maximal effect; nearly all actives have a fitted effect of over 55% in size
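A cellular qHTS used chicken DT40 cells lacking endogenous Tdp1 but carrying stably transfected human TDP1. Compounds were applied without camptothecin, and cell growth kinetics were judged by ATP-dependent luminescence after ≥48 hr.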
HT1080 IDH1KD tx: kills HT-1080 cells with IDH1 knockdown; HT-1080 IDH1 knockdown viability, ATP luminescence, 48 h; 2% of 360,000 active; Potency, µM (highest dose often 46.1 µM), for inactives: at the highest dose activity, negative = toxicity, most hits filed as cytotoxic;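 further: potency means the concentration at half of the fitted maximal effect; 0% = DMSO wells and -100% = cell-free medium wells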
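% activity derives from luminescence (CellTiter-Glo), normalised to DMSO and no-cell wells. HT-1080-IDH1KD cells, 750/well, had 48 h compound exposure at 37 °C.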
The depositor's hits bear a star; ? = inconclusive; · = no result given. Unless noted, the call rests on the fitted dose curve; in most records, active means well fitted curve in the direction sought with a large enough effect; inconclusive means small, poorly fitted or top-dose-only effect, or another doubt; inactive means no such curve, though single readings can be large; an effect the other way counts as inactive or inconclusive. Unless noted, on the % scale 0 is the no-effect control and ±100 the full control effect.

SMILES	IL-1B inflam inh	TDP1 cell CPT	HT1080-NT tox	DT40 TDP1 no CPT	HT1080 IDH1KD tx
O=c1c(C(c2ccc(Br)cc2)c2c(O)nc3n(c2=O)CCS3)c(O)nc2n1CCS2	-69*	10%	3%	2%	4%
Cc1ccc(S(=O)(=O)N2CCC(N3CCN(Cc4ccccc4)C(=O)C3=O)CC2)cc1C	·	-17%	·	?	·
CC(=O)Nc1c(C)nn(-c2ccccc2)c1N1CCC(C(=O)NCc2cccc(F)c2)CC1	·	-11%	·	-20%	·
C=CCS/C(=N\n1cnc2ccccc2c1=O)N(CC)CC	34	?	3%	18µM*	9%
Cc1cc(C)c2sc(N(CCCN(C)C)C(=O)c3ccc(S(=O)(=O)N4CCCc5ccccc54)cc3)nc2c1	-67*	10µM*	18µM*	9.2µM*	?
CN1CCN(C(=O)CSc2nc3ccc(NC(=O)c4ccccc4F)cc3s2)CC1	32	?	-13%	?	10%
Clc1ccc2nc(COc3ccccc3)[nH]c2c1	-23	?	13µM*	?	8.2µM*
CCOc1ccc(C(=O)Nc2ccc(C(=O)OCc3cc(=O)n4c(C)csc4n3)cc2)cc1	·	?	·	16µM*	·
CN(Cc1ccccc1)C(=O)NC1CCCCC1	-7	-5%	3%	7%	-1%
O=C(c1cc(-c2ccc(O)cc2)on1)N1CCN(c2ccc(F)cc2)CC1	-21	21µM*	?	?	-2%
COc1cc2[nH]c3c(N4CCN(c5ccc(Cl)cc5)CC4)ncnc3c2cc1OC	22	18µM*	?	18µM*	?
CCOc1ccc(NC(=O)Nc2cc3c(cc2N2CCCCC2)n(C)c(=O)n3C)cc1	·	12µM*	·	13µM*	·
Cc1cc(C)c(S(=O)(=O)NCc2cccnc2)c(C)c1	47	-6%	0%	-17%	1%
Cc1cc2nc(-c3ccc(C#N)cc3)c(Cc3cccc(F)c3)n2c(C)c1Br	-16	18µM*	-22%	15µM*	-28%
O=c1cc(C(F)(F)F)[nH]c2c(C(F)(F)F)cccc12	5	18µM*	?	16µM*	?
CC1CCN(c2cc(N3CCOCC3)c([N+](=O)[O-])cc2F)CC1	13	-11%	-17%	?	-2%
N#Cc1nc(-c2ccco2)oc1N1CCN(c2cccc(Cl)c2)CC1	-62*	?	3%	-28%	-5%
O=C(N/N=C/c1cccc(O)c1)c1cc(-c2ccccc2)nc2ccccc12	-19	2.3µM*	-26%	?	?
CNC(=O)C[C@H]1C(=O)N(Cc2ccccc2)C[C@@H]1Cc1ccccc1	23	-3%	7%	6%	12%
CCN(c1ccc2c(c1)OCO2)S(=O)(=O)c1cc2c(cc1Br)CCN2C(=O)C1CC1	8	16µM*	-3%	21µM*	9%
O=C(CC(C(=O)O)c1cccc(Br)c1)c1ccc(Cl)cc1 (stereo unspecified)	0	-15%	-2%	0%	-1%
COc1ccccc1CC(Cc1nc2ccccc2[nH]1)c1nc2ccccc2[nH]1 (stereo unspecified)	-26	?	-5%	30µM*	?
CCOc1ccc(C(=O)OC(C)CN2CCN(C)CC2)cc1 (stereo unspecified)	3	2%	8%	-8%	4%
O=C(CN1C(=O)NC2(CCCCCC2)C1=O)NCc1ccccc1	9	-36%	5%	-20%	9%
C[C@@H]1CN([C@@H](C)CO)C(=O)CCCn2nncc2CO[C@H]1CN(C)C(=O)c1ccc2ccn(C)c2c1	-6	9%	-4%	-1%	1%
